Our source for the Potency, viability change, negative = cytotoxic and activity change, negative = cytotoxicity values is PubChem BioAssay (Tox21).

Results filed as inconclusive are left out. Unmarked numbers belong to inactive results. Activity calls are given as the source filed them. Calls come from the whole dose curve; as a rule, active = well fitted cell-killing curve with a large enough effect in the repeat runs; inconclusive = weak or mixed curves, or effect the other way; inactive = flat fitted curve, though single readings scatter.

A short description of assay [1]: cAMP Responsive Elements (CRE) small molecule antagonists, cell-based qHTS assay: qHTS cell viability counter screen (AID 2060913). Note: nearly all actives have a fitted effect of over 40% in size. Put shortly: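 CRE-bla HEK293T cells were seeded in assay medium with 10% dialyzed FBS, incubated 18 hrs at 37 C, then exposed to compounds plus 0.25 uM final NKH477 for 3 hrs. Viability was read by CellTiter-Glo luminescence after 30 min, in the same wells.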

The nature of assay [2]: cAMP Responsive Elements (CRE) small molecule agonists, cell-based qHTS assay: qHTS cell viability counter screen (AID 2060914). Note: nearly all actives have a fitted effect of over 50% in size. The gist of the method: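 Cells are seeded and incubated 18 h, treated with compounds in DMSO for 3 h, read for the bla reporter, then given CellTiter-Glo; luminescence is measured after 30 min at room temperature.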
Background: qHTS replaces the single test concentration by a dilution series.
% is set by controls: 0 for no effect and ±100 for the full control effect.

For the compound `CC(C)(C)c1cccc(C(C)(C)C)c1O`, the Potency entry in assay [1] and in assay [2] was “inactive” in each case.

On to `CNc1ncnc2nc[nH]c12`, for which the Potency entry in assay [1] and in assay [2] was “inactive” throughout.

`CN1CCN(C2=Nc3ccccc3Oc3ccc(Cl)cc32)CC1`: the Potency result in assay [1] and in assay [2] was “inactive” throughout.

Consider `CC1=CC(=O)CCC1`, for which the Potency entry in assay [1] and in assay [2] was “inactive” each time.

Regarding `O=C(Nc1cccc(C2=NCCN2)c1)Nc1cccc(C2=NCCN2)c1`, in assay [1], the viability change, negative = cytotoxic is 0.0426% [at 18.9 µM]. For the same compound, the activity change, negative = cytotoxicity in assay [2] is 10.9% [at 18.9 µM].

Regarding `CC(C)OC=O`, the Potency result in assay [1] and in assay [2] was “inactive” throughout.

For `C[C@@H](O)[C@H]1C(=O)N2C(C(=O)O)=C([C@H]3CCCO3)S[C@H]12`, the Potency result in assay [1] and in assay [2] was “inactive” in each case.

In the case of `CCCCCCCCCCCCCCCCC(C(=O)O)C(O)(CC(=O)O)C(=O)O` (stereo not drawn), the Potency entry in assay [1] and in assay [2] was “inactive” each time.

With `Cc1ccc(C(C)C)cc1`, the Potency entry in assay [1] and in assay [2] was “inactive” throughout.

Consider `NNc1ccc(C(=O)O)cc1`, for which the Potency result in assay [1] and in assay [2] was “inactive” in each case.

Consider `CNC1(C)C2CCC(C2)C1(C)C` (stereo not drawn), for which the Potency result in assay [1] and in assay [2] was “inactive” throughout.

Take `CC(O)CCCCn1c(=O)c2c(ncn2C)n(C)c1=O` (stereo not drawn): the Potency result in assay [1] and in assay [2] was “inactive” throughout.

With `O=C(O)COCC(=O)O`, the Potency entry in assay [1] and in assay [2] was “inactive” in each case.

Take `O=C1c2ccccc2C(=O)c2c1ccc(O)c2O`: the Potency entry in assay [1] and in assay [2] was “inactive” each time.

Take `O=C1O[C@H](CO)[C@@H](O)[C@H](O)[C@H]1O`: the Potency entry in assay [1] and in assay [2] was “inactive” each time.

In the case of `CC1(C)O[C@@H]2[C@@H](CO[C@@]3(COS(N)(=O)=O)OC(C)(C)O[C@@H]23)O1`, the Potency entry in assay [1] and in assay [2] was “inactive” each time.

Regarding `Oc1ccc(Oc2ccccc2)cc1`, the Potency entry in assay [1] and in assay [2] was “inactive” in each case.

Turning to `CCCCCCOCCOCCO`, the Potency result in assay [1] and in assay [2] was “inactive” throughout.

With `CSCCC=O`, the Potency result in assay [1] and in assay [2] was “inactive” in each case.

Consider `CCCCCCCCCI`, for which the Potency entry in assay [1] and in assay [2] was “inactive” each time.

As for `CCN(CC)CCNC(=O)c1cc(Cl)c(N)cc1OC`, the Potency entry in assay [1] and in assay [2] was “inactive” throughout.

Take `Nc1ccc(Oc2ccc(N)c(N)c2)cc1`: the Potency result in assay [1] and in assay [2] was “inactive” throughout.

Regarding `CC1CN(c2cc3c(cc2F)c(=O)c(C(=O)O)cn3-c2ccc(F)cc2F)CCN1` (stereo not drawn), the viability change, negative = cytotoxic in assay [1] was 0.301% [at 8.39 µM]. Further, in assay [2], the activity change, negative = cytotoxicity was -0.163% [at 8.39 µM].

Regarding `C=CC1CO1` (stereo not drawn), the Potency entry in assay [1] and in assay [2] was “inactive” each time.

Turning to `CC(=O)OCC1=C(C(=O)O)N2C(=O)[C@@H](NC(=O)Cc3cccs3)[C@H]2SC1`, the Potency result in assay [1] and in assay [2] was “inactive” in each case.

As for `CCCCCCO`, the Potency entry in assay [1] and in assay [2] was “inactive” each time.

Regarding `COc1cc(C(=O)N2CCCCCCC2)cc(OC)c1OC`, the Potency entry in assay [1] and in assay [2] was “inactive” in each case.

As to `O=P(O)(OCc1ccccc1)OCc1ccccc1`, the Potency result in assay [1] and in assay [2] was “inactive” in each case.

Regarding `CCOC(=O)COc1ccc2c(C)c(CCN(CC)CC)c(=O)oc2c1Cl`, the Potency entry in assay [1] and in assay [2] was “inactive” each time.

For `CCc1ccc(O)c(OC)c1`, the Potency result in assay [1] and in assay [2] was “inactive” in each case.

Turning to `CCOC(CN1CCN(CC(C)C(=O)c2ccccc2)CC1)c1ccccc1` (stereo not drawn), the viability change, negative = cytotoxic in assay [1] is 1.27% [at 18.9 µM]. Also, the activity change, negative = cytotoxicity in assay [2] was -1.12% [at 18.9 µM].

As to `CC(C)C(O)C(C)(C)CO` (stereo not drawn), the Potency entry in assay [1] and in assay [2] was “inactive” each time.

As for `[Cl][In]([Cl])[Cl]`, the Potency entry in assay [1] and in assay [2] was “inactive” in each case.

As to `CC(C)C(=O)OC/C=C/c1ccccc1`, the Potency entry in assay [1] and in assay [2] was “inactive” throughout.

On to `Cc1cc(=O)oc2cc(O)ccc12`, for which the Potency entry in assay [1] and in assay [2] was “inactive” each time.

Take `CCOCCOCCO`: the Potency entry in assay [1] and in assay [2] was “inactive” throughout.

Consider `CC(C)(N)CO`, for which the Potency result in assay [1] and in assay [2] was “inactive” throughout.

Consider `CCOC(=O)COc1cc(-n2ncc(C(F)(F)F)c(C)c2=O)c(F)cc1Cl`, for which the Potency entry in assay [1] and in assay [2] was “inactive” in each case.

Consider `COC(=O)c1c(C)cc(O)c(C)c1O`, for which the Potency result in assay [1] and in assay [2] was “inactive” throughout.

Regarding `CC(C)CC=O`, the Potency result in assay [1] and in assay [2] was “inactive” in each case.

Take `COC(=O)[C@H]1[C@H]2C[C@@H]3c4[nH]c5cc(OC)ccc5c4CCN3C[C@H]2C[C@@H](OC(=O)c2cc(OC)c(OC)c(OC)c2)[C@@H]1OC`: the Potency entry in assay [1] and in assay [2] was “inactive” throughout.

On to `CN(C)[C@@H](CCOc1cccc2ccccc12)c1ccccc1`, for which the Potency result in assay [1] and in assay [2] was “inactive” in each case.

For the compound `Cc1occc1SSc1ccoc1C`, the Potency entry in assay [1] and in assay [2] was “inactive” throughout.

Regarding `C=C(C)[C@H]1CC=C(C)CC1`, the Potency entry in assay [1] and in assay [2] was “inactive” throughout.

`Cc1cccc([N+](=O)[O-])c1C`: the Potency result in assay [1] and in assay [2] was “inactive” each time.

As for `CC(=O)OCc1ccc2c(c1)OCO2`, the Potency result in assay [1] and in assay [2] was “inactive” in each case.

As to `CCCCCCCC`, the Potency entry in assay [1] and in assay [2] was “inactive” throughout.

With `CCCOC(=O)CC`, the Potency entry in assay [1] and in assay [2] was “inactive” each time.

Consider `Cc1scc2c1N(C(=O)CN1CCN(C)CC1)c1ccccc1NC2=O`, for which the Potency entry in assay [1] and in assay [2] was “inactive” in each case.
